Records with an inconclusive call do not appear. A call without a number means that no potency is given here. Unmarked numbers belong to inactive results. Active and inactive are the calls of the source. Calls come from the whole dose curve; as a rule, active = well fitted cell-killing curve with a large enough effect; inconclusive = small, poorly fitted or top-dose-only effect; inactive = no such curve, though single readings can be large or run the other way.
Assay: qHTS of pediatric cancer cell lines to identify multiple opportunities for drug repurposing: Primary screen for Rh30 cells (AID 1347107); note: nearly all actives have a fitted effect of over 75% in size
Conditions: Rh30 rhabdomyosarcoma viability, CellTiter-Glo luminescence, 48 h; series mostly up to 46 µM
Source text: Drug repurposing or repositioning has been offered as a strategy for drug development in oncology programs. This approach has special potential for childhood cancers and other rare or orphan diseases, where the expected return on new drug development has been a disincentive to pharmaceuticals.
In this project we exploit the poly-pharmacology of drugs to discover new indications via phenotypic screening of a panel of 19 well-characterized cell lines derived from solid tumors seen in children and adolescents. The goal is to identify approved drugs with previously unrecognized anticancer properties that has the potential to reveal new mechanisms and biological processes involved in carcinogenesis or drug resistance. We employed a titration-based paradigm (quantitative high-throughput screening or qHTS), where all compounds were tested at multiple concentrations for their effect on cell viability. Concentration-response curves (CRCs) were derived directly from the primary screen, and both potency and efficacy values were used to identify compounds with robust bioactivity profiles. We screened the NIH Chemical Genomics Center (NCGC) Pharmaceutical Collection (NPC) and Mechanism Interrogation Plate (MIPE) small molecule collections of approved and investigational compounds against these cell lines; and measured metabolically active cells after 48 hours of compound treatment as a proxy for cell viability.
Assay Submitter: Nathalia J. Martinez, National Center for Advancing Translational Sciences, National Institutes of Health, Rockville, MD, USA; email: natalia.martinez@nih.gov
[1] Shen, M et al. Quantitative high-throughput phenotypic screening of pediatric cancer cell lines identifies multiple opportunities for drug repurposing. Oncotarget 2017 Dec 19;9(4):4758-4772. PMID 29435139.
The cells were obtained from University of North Carolina (UNC), Pediatric Preclinical Testing Program (PPT), and Coriell Institute (CI).
qHTS cell viability assay:
Cells were assayed in growth media at a density of 500-1,000 cells/well. Five microliters of cells were dispensed into 1,536-well, white, solid-bottom, TC-treated plates (Greiner Bio One) using a multidrop dispenser and incubated at 37 degrees C, 5% CO2, under a humidified atmosphere for 5 hours. Twenty-three nanoliters of compounds and controls (neutral control DMSO or positive control bortezomib at final concentration of 2.3 µM) were subsequently transferred by Kalypsys pintool. For primary screens, the MIPE collection was tested at 11-point dilutions (final concentrations range from 0.78 nM to 46 µM) and the NPC collection at 8-point dilutions (final concentrations range from 0.59 nM to 46 µM). Compounds tested in follow-up screens were assayed at 11-point dilutions. Cells were incubated for 48 hours, followed by addition of 3 µL of CellTiter-Glo (Promega). After a 15 min incubation at room temperature, samples were analyzed for luminescence intensity using a ViewLux High-throughput CCD imager equipped with clear filters.
Potency is the fitted concentration of half-maximal effect.

| SMILES | activity change, negative = cytotoxic | Potency |
| --- | --- | --- |
| COc1ccc(CC2c3cc(OC)c(OC)cc3CC[N+]2(C)CCC(=O)OCCCCCOC(=O)CC[N+]2(C)CCc3cc(OC)c(OC)cc3C2Cc2ccc(OC)c(OC)c2)cc1OC (stereo not given) | 18.3% [at 9.22 µM] |  |
| CC(C)c1cc(C(=O)N2Cc3ccc(CN4CCN(C)CC4)cc3C2)c(O)cc1O |  | inactive |
| CCCCN1CCC(CNC(=O)c2c3n(c4ccccc24)CCCO3)CC1 |  | inactive |
| COc1ccc(C=Cc2cc(OC)c(OC)c(OC)c2)cc1O |  | inactive |
| CNC(=O)c1ccc(-c2cnc3ncc(Cc4ccc5ncccc5c4)n3n2)cc1F |  | inactive |
| C=C1C(=CC=C2CCC[C@]3(C)[C@@H]([C@H](C)C=C[C@H](C)C(C)C)CC[C@@H]23)C[C@@H](O)C[C@@H]1O |  | 3.72 µM (active) |
| COc1ccc2c(OCc3nnc4ccc(-c5ccccc5)nn34)ccnc2c1 |  | inactive |
| c1cc(-c2cnn3cc(-c4ccc(OCCN5CCCCC5)cc4)cnc23)ccn1 |  | 18.7 µM (active) |
| C[C@@]12O[C@@H](C[C@]1(O)CO)n1c3ccccc3c3c4c(c5c6ccccc6n2c5c31)CNC4=O |  | inactive |
| O=C(NCCS(=O)(=O)c1ccc(C(F)(F)F)cn1)c1ccc(Cl)cc1 |  | inactive |
| Nc1ccccc1NC(=O)c1ccc(CNc2nccc(-c3cccnc3)n2)cc1 |  | inactive |
| Cc1cn2cc(C(=O)N(C)CCO)cc(N[C@@H]3CCOc4cccc(C)c43)c2n1 |  | inactive |
| CCN(CC)CCNC(=O)c1ccc2nc(-c3ccccc3)c(-c3ccc(CN4CCC(n5c(=O)[nH]c6ccccc65)CC4)cc3)nc2c1 |  | 18.7 µM (active) |
| Cc1cc(C(=O)N2CCN(c3cccc(Cl)c3)CC2)n(-c2ccccc2)n1 |  | inactive |
| Nc1ccn([C@@H]2O[C@H](CO)[C@H](O)C2(F)F)c(=O)n1 |  | inactive |
| CCC1=C[C@@H]2CN(C1)Cc1c([nH]c3ccccc13)[C@@](C(=O)OC)(c1cc3c(cc1OC)N(C)[C@@H]1[C@@](O)(C(=O)OC)[C@H](OC(C)=O)[C@]4(CC)C=CCN5CC[C@]31[C@@H]54)C2 |  | inactive |
| O=C(O)CCCc1c[nH]c2ccccc12 |  | inactive |
| Nc1nccc(Oc2ccc(NC(=O)c3c[nH]cc(-c4ccc(F)cc4)c3=O)cc2F)c1Cl |  | inactive |
| CNC(=O)c1ccccc1Nc1nc(Nc2ccc(N3CCOCC3)cc2OC)ncc1Cl |  | 1.32 µM (active) |
| CN(C)Cc1c(C(=O)NCCOc2ccc(C(=O)NO)cc2)oc2ccccc12 |  | 4.69 µM (active) |

| SMILES | activity change, negative = cytotoxic | Potency |
| --- | --- | --- |
| O=C(c1cncc(Br)c1)N1CCC(N2CCCC2)CC1 |  | inactive |
| CN1CC[C@@H](c2c(O)cc(O)c3c(=O)cc(-c4ccccc4Cl)oc23)[C@@H](O)C1 |  | inactive |
| O=c1c2ccccc2nc2n1CCc1c-2[nH]c2ccccc12 |  | inactive |
| C[C@H]1C[C@@H]2[C@@H]([C@@H](O)C[C@@]3(C)[C@H]2CC[C@]3(O)C(=O)CO)[C@@]2(C)C=CC(=O)C=C12 |  | inactive |
| COc1cc(C)c(Sc2cnc(NC(=O)c3ccc(CNC(C)C(C)C)cc3)s2)cc1C(=O)N1CCN(C(C)=O)CC1 (stereo not given) |  | 8.33 µM (active) |
| CC(C)(C)OC(=O)Nc1ccc(-c2cc(C(=O)NCCCCCCC(=O)NO)no2)cc1 |  | 7.43 µM (active) |
| CN[C@H]1CCc2cc(OC)c(OC)c(OC)c2-c2ccc(OC)c(=O)cc21 |  | inactive |
| COC(=O)C1=C(C)NC(C)=C(C(=O)OCCN2CCN(C(c3ccccc3)c3ccccc3)CC2)C1c1cccc([N+](=O)[O-])c1 (stereo not given) |  | inactive |
| COc1cc2c(NC3CCN(C(C)C)CC3)nc(C3CCCCC3)nc2cc1OCCCN1CCCC1 |  | 18.7 µM (active) |
| Clc1cccc(-n2nnnc2NCc2ccccc2Oc2ccccn2)c1Cl |  | inactive |
| COc1ccc(C(=O)CC2(O)C(=O)Nc3c(Cl)ccc(Cl)c32)cc1 (stereo not given) |  | inactive |
| OCc1ccc(-c2ccc(-c3ccc(CO)s3)o2)s1 |  | 16.6 µM (active) |
| COc1cccc(-c2ccc(NC(=O)C3=C(C(=O)O)CCC3)c(F)c2)c1 |  | inactive |
| COc1cccc2c(NCc3ccccc3)nc(-n3c(N)nc4ccccc43)nc12 |  | 14.8 µM (active) |
| O=C1CCC[C@@H]2[C@H]3CCC[N+]4([O-])CCC[C@@H](CN12)[C@@H]34 (stereo not given in full) |  | inactive |
| Cc1nc2cnc3ccc(C#Cc4cccnc4)cc3c2n1-c1ccc(C(C)(C)C#N)cc1 |  | 0.469 µM (active) |
| CC(=O)SC[C@@H](C)C(=O)N1CCC[C@H]1C(=O)N[C@@H](Cc1ccccc1)C(=O)O |  | inactive |
| CC1(C)OC2=C(C(=O)c3ccccc3C2=O)[C@H](NCc2ccccc2)[C@H]1O |  | 5.9 µM (active) |
| COc1cc2c(Nc3ccc(NC(=O)c4ccccc4)cc3)ncnc2cc1OCCCN1CCOCC1 |  | inactive |
| CC[C@H]1CN2CCc3cc(OC)c(OC)cc3[C@H]2C[C@@H]1C[C@@H]1NCCc2cc(OC)c(OC)cc21 |  | inactive |
